Assay results: the supplement of paper PMC10849652
About 7,900 targets were measured; listed, in parts, are those with a hit and a random draw of the rest. About 0.6% of all pairs of compound and target were hits.

Experiments:
Assay in all cases: log2 fold change, soluble protein after heating vs DMSO (PISA); higher = thermal stabilisation; K562 cells, 10 uM, 30 min; active = over 0.2 and 3.5 SD of the protein, either way, in both replicates (recomputed)
[1] = compound: CC[C@@H]1C(=O)N(C)c2cnc(Nc3ccc(C(=O)NC4CCN(C)CC4)cc3OC)nc2N1C1CCCC1
Method in brief: (§1)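 K562 cells at 2×10^6 cells/mL were treated for 30 min with 10 μM compound, and aliquots were heated for 3 min over 48°C-58°C before pooling. Extraction used PBS with 0.5% NP-40 at 4°C, and soluble protein was the supernatant after 21,000xg for 90 min, measured by TMTpro 16plex LC-MS/MS with channel sums equalised. Thermal stability values, relative to control samples and from duplicates, are log2 fold changes.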

volasertib = compound: CC[C@@H]1C(=O)N(C)c2cnc(Nc3ccc(C(=O)N[C@H]4CC[C@H](N5CCN(CC6CC6)CC5)CC4)cc3OC)nc2N1C(C)C [volasertib]
Method in brief: as §1

[2] = compound: CC[C@H](C)N1C=C(C2=C(C=C(C=C21)C3=CN=C(C=C3)N4CCNCC4)C(=O)NCC5=C(C=C(NC5=O)C)C)C
Method in brief: as §1

epoxomicin = compound: CC[C@H](C)[C@@H](C(=O)N[C@@H]([C@@H](C)O)C(=O)N[C@@H](CC(C)C)C(=O)[C@]1(CO1)C)NC(=O)[C@H]([C@@H](C)CC)N(C)C(=O)C [epoxomicin]
Method in brief: as §1

[3] = compound: CCn1cc(-c2ccnc3[nH]c(-c4cccc(CN(C)C)c4)cc23)c(-c2ccc(NC(=O)N(C)C)cc2)n1
Method in brief: as §1

[4] = compound: CN(C)CC(=O)Nc1ccc2[nH]c(=O)c3ccccc3c2c1
Method in brief: as §1

rosiglitazone = compound: CN(CCOC1=CC=C(C=C1)C[C@H]2C(=O)NC(=O)S2)C3=CC=CC=N3 (racemic) [rosiglitazone]
Method in brief: as §1

[5] = compound: CN1C2=C(C3=C1C(=O)N(N=C3)CC4=CC(=CC=C4)N)SC(=C2)S(=O)C
Method in brief: as §1

[6] = compound: CN1CCC(CNc2ccc3ncc(-c4cccc(OC(F)(F)F)c4)n3n2)CC1
Method in brief: as §1

[7] = compound: CCn1c(C(=O)N(C2CC2)C2CC2)cc2c3c(ncn3C)c(Nc3cc(C)n(C)n3)nc21
Method in brief: as §1

Measured: log2 fold change

GEMIN2 (UniProt O14893)
Sequence of UniProt O14893 (O14893 whole entry, looked up): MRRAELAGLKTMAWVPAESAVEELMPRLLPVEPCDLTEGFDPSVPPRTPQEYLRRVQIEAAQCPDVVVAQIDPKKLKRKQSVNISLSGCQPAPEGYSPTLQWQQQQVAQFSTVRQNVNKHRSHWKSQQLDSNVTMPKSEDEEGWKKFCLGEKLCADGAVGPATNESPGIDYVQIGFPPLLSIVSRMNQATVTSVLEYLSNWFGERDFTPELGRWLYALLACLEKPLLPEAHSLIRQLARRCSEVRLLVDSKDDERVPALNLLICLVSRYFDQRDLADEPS
inactive: [1] -0.203 | volasertib -0.061 | [2] -0.057 | epoxomicin 0.011 | [3] 0.013 | [4] 0.019 | rosiglitazone 0.059 | [5] 0.101 | [6] 0.031

GAB2 (UniProt Q9UQC2)
inactive: [1] -0.203 | volasertib -0.009 | epoxomicin 0.065 | [7] -0.085 | [3] 0.034 | [4] -0.016 | [5] 0.002 | [6] -0.458

IFITM3 (UniProt Q01628)
Sequence of UniProt Q01628 (Q01628 whole entry, looked up): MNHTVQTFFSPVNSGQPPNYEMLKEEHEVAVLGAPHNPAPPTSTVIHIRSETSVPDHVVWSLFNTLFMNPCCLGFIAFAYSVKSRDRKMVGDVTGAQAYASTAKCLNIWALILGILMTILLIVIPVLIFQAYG
inactive: [1] -0.004 | volasertib 0.033 | [2] 0.023 | epoxomicin -0.007 | [7] -0.124 | [4] 0.175 | rosiglitazone -0.096 | [5] -0.015

GOPC (UniProt Q9HD26)
inactive: volasertib -0.015 | [2] 0.022 | epoxomicin -0.053 | [7] 0 | [3] 0.149 | [4] 0.056 | rosiglitazone -0.06 | [5] 0.153 | [6] 0.485

FCF1 (UniProt Q9Y324)
Sequence of UniProt Q9Y324 (Q9Y324 whole entry, looked up): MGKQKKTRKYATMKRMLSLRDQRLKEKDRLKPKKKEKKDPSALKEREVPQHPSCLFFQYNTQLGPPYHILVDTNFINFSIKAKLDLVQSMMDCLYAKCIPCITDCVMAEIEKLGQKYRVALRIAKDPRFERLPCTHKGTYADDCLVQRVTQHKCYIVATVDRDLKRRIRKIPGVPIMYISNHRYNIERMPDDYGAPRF
inactive: [1] 0.095 | volasertib 0.108 | epoxomicin -0.003 | [3] 0.134 | [4] -0.041 | [5] 0.107 | [6] 0.219

FBXO9 (UniProt Q9UK97)
Sequence of UniProt Q9UK97 (Q9UK97 whole entry, looked up): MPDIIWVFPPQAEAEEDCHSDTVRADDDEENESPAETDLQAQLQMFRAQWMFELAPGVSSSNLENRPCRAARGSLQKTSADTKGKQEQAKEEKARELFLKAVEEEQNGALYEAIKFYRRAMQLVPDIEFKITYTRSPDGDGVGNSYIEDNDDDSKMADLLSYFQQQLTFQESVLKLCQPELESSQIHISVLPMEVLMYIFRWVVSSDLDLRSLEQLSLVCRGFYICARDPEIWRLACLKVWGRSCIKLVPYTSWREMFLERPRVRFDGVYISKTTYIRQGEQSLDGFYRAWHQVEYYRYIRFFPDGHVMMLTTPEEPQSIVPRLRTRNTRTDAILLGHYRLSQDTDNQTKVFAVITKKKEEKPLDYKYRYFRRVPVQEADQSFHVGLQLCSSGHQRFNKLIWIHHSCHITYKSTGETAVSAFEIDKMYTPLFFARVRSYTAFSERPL
active: volasertib -0.545
inactive: [1] -0.17 | [2] 0.06 | [7] 0.086 | [3] 0.009 | [4] 0.097 | rosiglitazone 0.07 | [5] 0.045 | [6] 0.203

HBZ, A0A494C057
inactive: [1] 0.203 | [2] -0.079 | [7] -0.008 | rosiglitazone -0.188

GLIPR2 (UniProt Q9H4G4)
Sequence of UniProt Q9H4G4 (Q9H4G4 whole entry, looked up): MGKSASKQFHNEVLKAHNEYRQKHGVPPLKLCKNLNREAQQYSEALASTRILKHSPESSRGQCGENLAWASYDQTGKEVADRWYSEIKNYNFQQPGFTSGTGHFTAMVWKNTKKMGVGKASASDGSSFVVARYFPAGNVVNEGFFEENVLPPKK
inactive: [1] -0.047 | volasertib 0.163 | epoxomicin -0.088 | [7] -0.041 | [3] -0.032 | [4] -0.117 | rosiglitazone 0.151 | [5] -0.084 | [6] -0.239

HNRNPK isoform 3 (UniProt P61978)
inactive: [1] 0.121 | [2] -0.062 | epoxomicin -0.035 | [7] 0.034 | [3] 0.032 | [4] 0.012 | rosiglitazone -0.035 | [5] -0.057 | [6] 0.076

H3-3A (UniProt P84243)
inactive: [1] -0.083 | volasertib -0.239 | [2] 0.147 | [7] -0.123 | [4] -0.083 | rosiglitazone 0.076 | [5] 0.045

GOLGA8R (UniProt I6L899)
Sequence of UniProt I6L899 (I6L899 whole entry, looked up): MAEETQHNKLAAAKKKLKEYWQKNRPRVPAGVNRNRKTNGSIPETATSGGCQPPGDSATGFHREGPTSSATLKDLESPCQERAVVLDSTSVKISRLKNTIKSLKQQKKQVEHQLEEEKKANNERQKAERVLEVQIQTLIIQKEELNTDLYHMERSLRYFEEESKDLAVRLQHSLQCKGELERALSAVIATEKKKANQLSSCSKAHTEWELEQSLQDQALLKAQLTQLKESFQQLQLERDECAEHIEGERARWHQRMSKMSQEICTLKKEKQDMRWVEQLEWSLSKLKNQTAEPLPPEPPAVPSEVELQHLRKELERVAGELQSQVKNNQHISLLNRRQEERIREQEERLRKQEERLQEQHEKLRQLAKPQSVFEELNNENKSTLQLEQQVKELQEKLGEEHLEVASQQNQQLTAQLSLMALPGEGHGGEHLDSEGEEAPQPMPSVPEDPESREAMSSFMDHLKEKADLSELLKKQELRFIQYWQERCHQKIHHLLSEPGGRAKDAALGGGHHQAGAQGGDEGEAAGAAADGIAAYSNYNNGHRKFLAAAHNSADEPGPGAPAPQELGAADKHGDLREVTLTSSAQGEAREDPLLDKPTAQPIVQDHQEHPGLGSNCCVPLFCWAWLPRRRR
inactive: [1] -0.036 | volasertib -0.4 | [7] -0.233 | [3] -0.182 | [4] 0.191 | rosiglitazone 0.074 | [5] -0.003 | [6] -0.033

GOLGA6B (UniProt A6NDN3)
Sequence of UniProt A6NDN3 (A6NDN3 whole entry, looked up): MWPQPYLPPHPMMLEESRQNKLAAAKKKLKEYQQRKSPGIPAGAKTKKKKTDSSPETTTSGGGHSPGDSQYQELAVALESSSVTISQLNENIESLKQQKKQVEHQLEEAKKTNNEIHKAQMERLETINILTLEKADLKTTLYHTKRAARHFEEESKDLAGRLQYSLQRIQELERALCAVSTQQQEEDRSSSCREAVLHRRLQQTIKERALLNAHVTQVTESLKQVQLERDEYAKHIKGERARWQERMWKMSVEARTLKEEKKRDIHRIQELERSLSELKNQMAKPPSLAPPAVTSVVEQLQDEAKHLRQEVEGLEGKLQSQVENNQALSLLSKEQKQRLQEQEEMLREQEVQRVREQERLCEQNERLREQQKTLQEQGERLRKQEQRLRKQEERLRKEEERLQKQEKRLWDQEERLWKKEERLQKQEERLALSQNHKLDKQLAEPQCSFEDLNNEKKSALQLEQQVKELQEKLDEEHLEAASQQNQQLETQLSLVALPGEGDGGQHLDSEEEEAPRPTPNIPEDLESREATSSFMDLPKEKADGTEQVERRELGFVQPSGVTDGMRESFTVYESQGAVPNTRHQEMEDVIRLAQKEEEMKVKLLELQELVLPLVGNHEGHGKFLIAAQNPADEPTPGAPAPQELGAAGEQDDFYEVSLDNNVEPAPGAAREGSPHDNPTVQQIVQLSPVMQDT
inactive: epoxomicin -0.061 | [7] 0.07 | [3] -0.185 | [4] 0.327 | rosiglitazone 0.084 | [6] 0.067
active: [2] -0.579

IDH3A isoform 2 (UniProt P50213)
Sequence of UniProt P50213 (P50213 whole entry, looked up): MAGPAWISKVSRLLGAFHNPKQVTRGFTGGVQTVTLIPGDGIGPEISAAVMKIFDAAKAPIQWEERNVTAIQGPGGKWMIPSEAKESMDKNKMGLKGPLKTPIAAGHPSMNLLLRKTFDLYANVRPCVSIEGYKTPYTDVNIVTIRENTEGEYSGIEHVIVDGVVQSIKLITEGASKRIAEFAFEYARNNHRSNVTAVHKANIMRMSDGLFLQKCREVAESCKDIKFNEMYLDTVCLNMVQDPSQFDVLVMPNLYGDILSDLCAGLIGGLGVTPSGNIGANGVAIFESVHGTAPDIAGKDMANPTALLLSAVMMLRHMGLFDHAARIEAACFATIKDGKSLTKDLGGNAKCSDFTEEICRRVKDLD
inactive: [2] -0.056 | [7] -0.14 | rosiglitazone 0.003

FUT8 (UniProt Q9BYC5)
Sequence of UniProt Q9BYC5 (Q9BYC5 whole entry, looked up): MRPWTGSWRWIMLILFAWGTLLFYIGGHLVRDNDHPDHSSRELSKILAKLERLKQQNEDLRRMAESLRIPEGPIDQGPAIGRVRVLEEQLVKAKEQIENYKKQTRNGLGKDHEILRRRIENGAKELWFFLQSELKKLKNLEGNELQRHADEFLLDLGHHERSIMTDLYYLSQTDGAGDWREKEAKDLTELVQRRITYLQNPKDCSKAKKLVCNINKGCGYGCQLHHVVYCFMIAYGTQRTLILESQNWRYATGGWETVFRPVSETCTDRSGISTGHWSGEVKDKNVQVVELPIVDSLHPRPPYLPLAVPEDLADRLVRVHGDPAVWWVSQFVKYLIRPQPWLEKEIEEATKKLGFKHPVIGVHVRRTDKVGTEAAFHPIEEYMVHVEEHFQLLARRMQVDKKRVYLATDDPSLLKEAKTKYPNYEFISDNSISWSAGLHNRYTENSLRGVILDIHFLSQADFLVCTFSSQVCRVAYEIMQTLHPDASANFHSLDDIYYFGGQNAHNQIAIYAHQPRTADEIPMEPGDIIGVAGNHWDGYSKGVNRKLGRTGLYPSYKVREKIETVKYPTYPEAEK
inactive: [2] -0.042 | epoxomicin 0.002 | [7] 0.08 | [3] 0.06 | [4] 0.175 | rosiglitazone -0.001 | [5] -0.04 | [6] -0.057
active: [1] -0.327

GPD1 (UniProt P21695)
Sequence of UniProt P21695 (P21695 whole entry, looked up): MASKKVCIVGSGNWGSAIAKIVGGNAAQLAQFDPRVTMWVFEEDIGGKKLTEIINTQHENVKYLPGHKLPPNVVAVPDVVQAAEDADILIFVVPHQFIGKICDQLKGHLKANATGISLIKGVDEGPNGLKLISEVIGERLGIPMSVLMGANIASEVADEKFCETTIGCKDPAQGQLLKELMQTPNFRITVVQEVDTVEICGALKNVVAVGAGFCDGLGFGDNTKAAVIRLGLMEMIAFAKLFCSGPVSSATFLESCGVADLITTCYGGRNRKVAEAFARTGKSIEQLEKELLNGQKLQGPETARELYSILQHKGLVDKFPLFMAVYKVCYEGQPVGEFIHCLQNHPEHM
inactive: volasertib -0.161 | [2] 0 | epoxomicin -0.205 | [7] -0.23 | [3] -0.011 | [4] -0.045 | rosiglitazone 0.027 | [5] -0.126 | [6] -0.183

FGG (UniProt P02679)
inactive: volasertib -0.042 | [3] 0.035 | [6] 0.137

FMR1 (UniProt Q06787)
inactive: [1] -0.068 | volasertib -0.173 | [7] 0.178 | [3] 0.088 | [6] 0.279

FAT2 (UniProt Q9NYQ8)
inactive: [1] 0.011 | volasertib 0.029 | epoxomicin -0.047 | [7] -0.183 | [3] -0.023 | [4] -0.06 | rosiglitazone -0.27 | [5] -0.023 | [6] 0.109

FCHO1 (UniProt O14526)
inactive: [1] -0.186 | [2] 0.168 | epoxomicin 0.05 | [7] 0.067 | [4] 0.112 | [5] 0.025
active: volasertib -0.768

FASTKD1 (UniProt Q53R41)
inactive: [1] -0.023 | [2] -0.088 | epoxomicin 0.155 | [7] -0.151 | [3] 0.051 | [4] 0.064 | rosiglitazone 0.014 | [5] 0.072 | [6] -0.188

FIZ1 (UniProt Q96SL8)
Sequence of UniProt Q96SL8 (Q96SL8 whole entry, looked up): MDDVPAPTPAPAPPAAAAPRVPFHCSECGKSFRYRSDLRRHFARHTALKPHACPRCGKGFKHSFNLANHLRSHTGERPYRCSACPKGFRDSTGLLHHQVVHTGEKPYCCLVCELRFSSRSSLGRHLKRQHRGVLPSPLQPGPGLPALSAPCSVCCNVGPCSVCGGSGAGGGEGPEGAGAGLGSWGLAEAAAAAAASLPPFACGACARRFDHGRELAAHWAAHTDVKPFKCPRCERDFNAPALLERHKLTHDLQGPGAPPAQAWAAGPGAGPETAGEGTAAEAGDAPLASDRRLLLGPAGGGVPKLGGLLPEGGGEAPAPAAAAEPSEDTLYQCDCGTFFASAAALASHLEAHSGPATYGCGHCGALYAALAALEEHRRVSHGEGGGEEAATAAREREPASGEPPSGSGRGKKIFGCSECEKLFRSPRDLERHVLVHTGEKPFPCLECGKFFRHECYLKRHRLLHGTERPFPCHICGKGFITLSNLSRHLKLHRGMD
inactive: [1] 0.169 | [2] 0.088 | epoxomicin -0.071 | [3] -0.125 | [4] -0.06 | [5] 0.138 | [6] 0.024

GPNMB (UniProt Q14956)
inactive: [1] 0.206 | epoxomicin -0.191 | [7] 0.149

GTPBP6 (UniProt O43824)
Sequence of UniProt O43824 (O43824 whole entry, looked up): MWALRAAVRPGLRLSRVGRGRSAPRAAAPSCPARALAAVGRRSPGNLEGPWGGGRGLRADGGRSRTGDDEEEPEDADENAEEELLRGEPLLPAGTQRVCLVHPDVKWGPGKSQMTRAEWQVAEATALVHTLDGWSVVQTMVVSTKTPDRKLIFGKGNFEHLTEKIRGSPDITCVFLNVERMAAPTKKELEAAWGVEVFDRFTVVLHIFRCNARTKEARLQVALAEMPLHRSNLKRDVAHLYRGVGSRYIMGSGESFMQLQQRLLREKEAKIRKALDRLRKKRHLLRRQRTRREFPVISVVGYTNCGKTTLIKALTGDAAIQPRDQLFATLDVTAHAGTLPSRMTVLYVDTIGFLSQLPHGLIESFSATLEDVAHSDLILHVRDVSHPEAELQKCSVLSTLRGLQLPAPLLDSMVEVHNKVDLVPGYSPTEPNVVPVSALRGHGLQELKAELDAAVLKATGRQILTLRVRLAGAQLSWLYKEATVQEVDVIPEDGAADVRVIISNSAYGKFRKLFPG
inactive: [1] -0.07 | [2] -0.041 | epoxomicin 0.026 | [7] 0.025 | [3] -0.079 | [4] 0.034 | rosiglitazone 0.299 | [5] -0.13 | [6] -0.007

HSPA2 (UniProt P54652)
inactive: [2] -0.014 | [7] -0.012 | rosiglitazone 0.02

FUNDC1 (UniProt Q8IVP5)
inactive: volasertib 0.078 | rosiglitazone -0.13
